Measurements from PubChem BioAssay (Tox21).
Inconclusive results are not listed. Entries that show only a call come without a potency. A number with no mark means an inactive call. The source made the active and inactive calls. Unless noted, the call rests on the fitted dose curve; in most records, active means well fitted cell-killing curve with a large enough effect in the repeat runs; inconclusive means weak or mixed curves; inactive means no such curve, though single readings can be large or run the other way.

tested on: not listed separately; assay: qHTS assay to identify small molecule agonists of the peroxisome proliferator-activated receptor delta (PPARd) signaling pathway - cell viability counter screen (AID 743211); conditions: PPARd-bla HEK293H viability, CellTiter-Glo luminescence, 17 h; series mostly up to 62.6 µM; activity change, negative = cytotoxicity: at the top concentration; further: nearly all actives have a fitted effect of over 55% in size
In short: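 Following 5 h plating at 37 C and 5% CO2, PPARd UAS-bla HEK293H cells took up test compounds for 17 h. Viability was quantified by luminescence 30 min after CellTiter-Glo addition at room temperature.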

SMILES	outcome	activity change, negative = cytotoxicity
NCCN1CCNCC1	inactive	
CCCCCCCC=O		3.36%
O=c1[nH]cnc2[nH]ncc12	inactive	
c1ccc2c(c1)Cc1ccccc1-2	inactive	
CC1(C)CC(N)CC(C)(CN)C1 (stereo unspecified)	inactive	
CCCCCCO	inactive	
O=C(O)Cn1c(=O)n(Cc2ccc(Br)cc2F)c(=O)c2ccc(Cl)cc21	inactive	
OCc1ccccc1	inactive	
Cc1ccc(C(C)C)c(O)c1		8.35%
C=CC(=O)OCCC(=O)O	inactive	
C=CC(C)CCCC(C)(C)O (stereo unspecified)	inactive	
COCCOC(=O)c1ccccc1C(=O)OCCOC	inactive	
CCCCOC(=O)c1ccc(N)cc1	inactive	
CC(CCO)CC(C)(C)C (stereo unspecified)		2.91% [at 81.1 µM]
C=CCCCCCCCCC(=O)O		-24.8%
C=C(C)[C@H]1CC=C(C)C(=O)C1	inactive	
CCc1ccccc1CC	inactive	
CCOCCOCCOCCO	inactive	
O=C(O)c1ccc(S(=O)(=O)N(Cl)Cl)cc1	inactive	

SMILES	outcome	activity change, negative = cytotoxicity
Clc1ccccn1	inactive	
COCCCN	inactive	
CN/C(=C\[N+](=O)[O-])NCCSCc1csc(CN(C)C)n1	inactive	
Brc1ccc(Br)c(Br)c1	inactive	
CC1(C)NC(=O)NC1=O	inactive	
CCO[Si](CCC#N)(OCC)OCC	inactive	
Cc1ccc([N+](=O)[O-])cc1S(=O)(=O)O	inactive	
O=C(O)c1ccccc1C(=O)O	inactive	
CC1(C)OC[C@@H]2O[C@@]3(C(=O)O)OC(C)(C)O[C@H]3[C@@H]2O1	inactive	
CNC(=S)N(C)C	inactive	
O=C1CCCC1	inactive	
CC(O)CC(C)(C)O (stereo unspecified)		6.47%
COC(=O)CCCC(=O)OC	inactive	
C=CCc1ccc(OC)c(OC)c1		-1.01% [at 81.1 µM]
Cc1ccc(S(=O)(=O)N=C=O)cc1	inactive	
O=S(=O)(O)c1ccccc1	inactive	
CN1C(=O)CC[C@H]1c1cccnc1	inactive	
CCNC(=S)NCC	inactive	
C=CC[N+](C)(C)CC=C	inactive	

target: Peroxisome proliferator-activated receptor delta (Homo sapiens) (UniProt Q03181); assay: qHTS assay to identify small molecule agonists of the peroxisome proliferator-activated receptor delta (PPARd) signaling pathway (AID 743212; calls by dose curve); conditions: HEK293H PPARd-UAS-bla, beta-lactamase FRET ratio, 17 h; series mostly up to 62.6 µM; activation: at the top concentration
Sequence (Q03181 whole entry, looked up): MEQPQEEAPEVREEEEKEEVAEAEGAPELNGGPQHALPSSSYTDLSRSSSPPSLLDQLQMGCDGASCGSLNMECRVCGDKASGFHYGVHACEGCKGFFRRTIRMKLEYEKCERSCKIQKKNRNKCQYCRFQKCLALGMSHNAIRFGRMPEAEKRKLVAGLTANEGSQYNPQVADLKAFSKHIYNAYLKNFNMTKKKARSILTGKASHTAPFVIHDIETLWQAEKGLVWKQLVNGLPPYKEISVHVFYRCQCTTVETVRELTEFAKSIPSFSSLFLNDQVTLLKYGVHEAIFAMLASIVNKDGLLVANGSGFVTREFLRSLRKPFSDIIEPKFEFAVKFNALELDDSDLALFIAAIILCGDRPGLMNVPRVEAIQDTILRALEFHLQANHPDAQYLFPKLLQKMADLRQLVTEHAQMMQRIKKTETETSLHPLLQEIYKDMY
In short: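 Tox21 library screened in GeneBLAzer PPARd UAS-bla HEK293H cells. After compound treatment at 37 C, a FRET-based beta-lactamase substrate was applied for 2 h and fluorescence recorded.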

SMILES	Potency
NCCN1CCNCC1	inactive
O=c1[nH]cnc2[nH]ncc12	inactive
CC1(C)CC(N)CC(C)(CN)C1 (stereo unspecified)	inactive
Cc1ccc(C(C)C)c(O)c1	inactive
C=CC(C)CCCC(C)(C)O (stereo unspecified)	inactive
COCCOC(=O)c1ccccc1C(=O)OCCOC	inactive
CCCCOC(=O)c1ccc(N)cc1	inactive
Clc1ccccn1	inactive
COCCCN	inactive
CN/C(=C\[N+](=O)[O-])NCCSCc1csc(CN(C)C)n1	inactive
CC1(C)NC(=O)NC1=O	inactive
Cc1ccc([N+](=O)[O-])cc1S(=O)(=O)O	inactive
O=C(O)c1ccccc1C(=O)O	inactive
COC(=O)CCCC(=O)OC	inactive
C=CCc1ccc(OC)c(OC)c1	inactive
Cc1ccc(S(=O)(=O)N=C=O)cc1	inactive
CCNC(=S)NCC	inactive
C=CC[N+](C)(C)CC=C	inactive

tested on: not listed separately; assay: qHTS assay to identify small molecule antagonists of the peroxisome proliferator-activated receptor delta (PPARd) signaling pathway - cell viability counter screen (AID 743213); conditions: PPARd-bla HEK293H viability, CellTiter-Glo luminescence, 17 h; series mostly up to 62 µM; viability change, negative = cytotoxic: at the top concentration; further: nearly all actives have a fitted effect of over 50% in size
In short: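 Agonist-stimulated (L165041, 300 nM final) HEK293H PPARd UAS-bla cells are exposed to compounds for 17 h at 37 C, and ATP-based luminescence (CellTiter-Glo) from the same wells reports cytotoxicity.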

SMILES	outcome	viability change, negative = cytotoxic
NCCN1CCNCC1	inactive	
CCCCCCCC=O	inactive	
O=c1[nH]cnc2[nH]ncc12		-12.9% [at 80.4 µM]
c1ccc2c(c1)Cc1ccccc1-2	inactive	
CC1(C)CC(N)CC(C)(CN)C1 (stereo unspecified)		-1.67%
CCCCCCO	inactive	
O=C(O)Cn1c(=O)n(Cc2ccc(Br)cc2F)c(=O)c2ccc(Cl)cc21	inactive	
OCc1ccccc1	inactive	
Cc1ccc(C(C)C)c(O)c1		14.2%
C=CC(=O)OCCC(=O)O	inactive	
C=CC(C)CCCC(C)(C)O (stereo unspecified)	inactive	
COCCOC(=O)c1ccccc1C(=O)OCCOC	inactive	
CCCCOC(=O)c1ccc(N)cc1	inactive	
CC(CCO)CC(C)(C)C (stereo unspecified)	inactive	
C=CCCCCCCCCC(=O)O		-11.1%
C=C(C)[C@H]1CC=C(C)C(=O)C1	inactive	
CCc1ccccc1CC		-6.24% [at 13.7 µM]
CCOCCOCCOCCO	inactive	
O=C(O)c1ccc(S(=O)(=O)N(Cl)Cl)cc1	inactive	

SMILES	outcome	viability change, negative = cytotoxic
Clc1ccccn1		11.3%
COCCCN	inactive	
CN/C(=C\[N+](=O)[O-])NCCSCc1csc(CN(C)C)n1	inactive	
Brc1ccc(Br)c(Br)c1	inactive	
CC1(C)NC(=O)NC1=O	inactive	
CCO[Si](CCC#N)(OCC)OCC	inactive	
Cc1ccc([N+](=O)[O-])cc1S(=O)(=O)O		0.858%
O=C(O)c1ccccc1C(=O)O		-1.27% [at 80.4 µM]
CC1(C)OC[C@@H]2O[C@@]3(C(=O)O)OC(C)(C)O[C@H]3[C@@H]2O1	inactive	
CNC(=S)N(C)C	inactive	
O=C1CCCC1	inactive	
CC(O)CC(C)(C)O (stereo unspecified)		-10.5% [at 80.4 µM]
COC(=O)CCCC(=O)OC	inactive	
C=CCc1ccc(OC)c(OC)c1	inactive	
Cc1ccc(S(=O)(=O)N=C=O)cc1	inactive	
O=S(=O)(O)c1ccccc1	inactive	
CN1C(=O)CC[C@H]1c1cccnc1	inactive	
CCNC(=S)NCC	inactive	
C=CC[N+](C)(C)CC=C	inactive	

target: Peroxisome proliferator-activated receptor delta (Homo sapiens) (UniProt Q03181); assay: qHTS assay to identify small molecule antagonists of the peroxisome proliferator-activated receptor delta (PPARd) signaling pathway (AID 743215; active means well fitted inhibition curve with a large enough effect in the signal ratio in the repeat runs, not every such curve was filed as active; the % refers to the signal ratio); conditions: HEK293H PPARd-UAS-bla, beta-lactamase FRET ratio, antagonist, 17 h; series mostly up to 62 µM; ratio activity, negative = inhibition: at the top concentration
In short: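 Agonist L165041 (300 nM final) added with compound to PPARd-bla HEK293H UAS-bla reporter cells; 17 h incubation at 37 C. Read-out: LiveBLAzer FRET substrate, 2 h at room temperature, fluorescence intensity.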

SMILES	outcome	ratio activity, negative = inhibition
NCCN1CCNCC1	inactive	
O=c1[nH]cnc2[nH]ncc12		-3.89% [at 80.4 µM]
CC1(C)CC(N)CC(C)(CN)C1 (stereo unspecified)	inactive	
Cc1ccc(C(C)C)c(O)c1	inactive	
C=CC(C)CCCC(C)(C)O (stereo unspecified)	inactive	
COCCOC(=O)c1ccccc1C(=O)OCCOC		1.37% [at 80.4 µM]
CCCCOC(=O)c1ccc(N)cc1	inactive	
Clc1ccccn1	inactive	
COCCCN	inactive	
CN/C(=C\[N+](=O)[O-])NCCSCc1csc(CN(C)C)n1	inactive	
CC1(C)NC(=O)NC1=O	inactive	
Cc1ccc([N+](=O)[O-])cc1S(=O)(=O)O		10.8%
O=C(O)c1ccccc1C(=O)O	inactive	
COC(=O)CCCC(=O)OC	inactive	
Cc1ccc(S(=O)(=O)N=C=O)cc1		-16%
CCNC(=S)NCC	inactive	
C=CC[N+](C)(C)CC=C	inactive	
